An excerpt weighted towards active compounds, which were near 15% of everything screened.
Sm TGR inh – qHTS Assay for the Inhibitors of Schistosoma Mansoni Peroxiredoxins | purified TGR, DTNB reduction, TNB absorbance 405 nm | 360,000 tested, 3% active | Potency, µM (highest dose often 114 µM), hits mostly inhibitors | AID 485364, 2010 | Schistosoma mansoni thioredoxin glutathione reductase (TGR), Q962Y6; further: nearly all actives have a fitted effect of over 60% in size
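TGR 20 nM + NADPH 100 uM (dispensed conc.), cpd preinc 15 min RT; start with NADPH (500 uM addition) then DTNB (15 mM addition). Kinetic TNB absorbance, 405 nm filter. Four-parameter Hill fit across titration.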
HCV inh – qHTS Assay for Inhibitors of Hepatitis C Virus (HCV); Huh7.5.1 HCVcc-Cre infection, luciferase reporter, 44 h; Potency, µM (doses to about 41.8 µM), usual class: inhibitors; 340,000 tested, 3.4% active
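Seed cells (1,000/well) for 4 h; treat with compound and infect with HCVcc-Cre, moi about 0.5. Incubate 44 h, then detect luciferase activity.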
Pf growth 96h – Primary qHTS for delayed death inhibitors of the malarial parasite plastid, 96 hour incubation; P. falciparum luciferase reporter growth, 96 h; AID 504834, 2011; 320,000 tested, 6.9% active; Potency, µM (doses to about 28.7 µM), most hits filed as inhibitors
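Cell-based qHTS: luciferase-tagged P. falciparum in erythrocytes (2% hematocrit, 0.05% parasitemia final) incubated with compounds for 96 hours, 37 C, 5% CO2; luciferase detection reagent then added and luminescence measured.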
SARS PLP yeast – qHTS of Yeast-based Assay for SARS-CoV PLP | Potency, µM (titrated, usually from 32.9 µM), actives largely listed as activators | 330,000 tested, 0.19% active | S. cerevisiae expressing SARS-CoV PLpro, growth rescue; calls by dose curve; further: nearly all actives have a fitted effect of over 55% in size
HCMV inh – qHTS Assay for inhibitors of the human cytomegalovirus (HCMV). HFF cells, HCMV-luciferase reporter, 72 h; hits give low values. activity change, negative = inhibition, % at 57.5 µM. 410,000 tested, 4.5% active; in the data active means activity change below about -60%; inconclusive means no clear call, values can overlap the other calls; inactive means above about -39%
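Human foreskin fibroblasts infected with luciferase-reporter HCMV at MOI 1 PFU/cell, compounds at two doses. Luciferase measured 72 h post infection; normalized to buffer-only basal and Salinomycin (10uM) controls.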
Pf growth 48h – Primary qHTS for delayed death inhibitors of the malarial parasite plastid, 48 hour incubation | P. falciparum luciferase growth in erythrocytes, 48 h | AID 504832, 2011 | 310,000 tested, 5.9% active | Potency, µM (titrated, usually from 28.7 µM), usual class: inhibitors
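Luciferase-expressing parasites in RBCs, 2% Hct / 0.1% parasitemia final; RPMI 1640 + 0.5% Albumax; 37 C, 5% CO2, one generation; luminescence read-out, lower signal = inhibition.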
Of the large screens only hits and unclear results are named; the others gave an inactive call. Unless noted, the call rests on the fitted dose curve; in most records, active means well fitted curve in the direction sought with a large enough effect; inconclusive means small, poorly fitted or top-dose-only effect, or another doubt; inactive means no such curve, though single readings can be large; an effect the other way counts as inactive or inconclusive.

Cc1ccc(Cc2c(C)nc3nc(SCC(=O)NCc4ccco4)nn3c2C)cc1	Sm TGR inh 40µM
Cn1c(SCC(=O)N2CCN(c3cccc(Cl)c3)CC2)nnc1-c1ccncc1	HCV inh inconclusive, Pf growth 96h inconclusive, HCMV inh -66.8
Cc1cc(C)c2nc(N3CCCN(C(=O)c4cnccn4)CC3)c(C#N)cc2c1	HCV inh inconclusive, Pf growth 96h inconclusive
COC(=O)c1cc2sc(Cl)cc2n1CC(=O)Nc1ccc(OC)c(OC)c1OC	Pf growth 48h 0.415µM
O=C(Nc1nc2ccccc2n1CCN1CCOCC1)c1ccccc1	none
CC(C)(CO)NC(=O)C12CC3CC(CC(Br)(C3)C1)C2	none
CC(=O)OCC1=C(C(=O)O)N2C(=O)C(NC(=O)c3ccc(COc4cccc(Cl)c4Cl)o3)C2SC1 (stereo unspecified)	Sm TGR inh 20µM, Pf growth 48h inconclusive
CCn1c(COc2cccc(C)c2C)nnc1SCC(=O)N1CCN(c2ccc(OC)cc2)CC1	HCV inh inconclusive, Pf growth 96h 9.28µM, HCMV inh -97.1, Pf growth 48h inconclusive
CCS(=O)(=O)c1nc2ccccc2n1Cc1ccccn1	none
CCN(Cc1ccccc1)C(=O)CN1C(=O)COc2ccc(S(=O)(=O)N3CCCCCC3)cc21	Pf growth 96h inconclusive, HCMV inh -76.5, Pf growth 48h 10.4µM
CCOc1ccc(N2C(=O)NC(=O)/C(=C\c3ccc(N4CCCCC4)o3)C2=O)cc1	Pf growth 96h 13µM, Pf growth 48h inconclusive
CCSc1nnc(Cn2c(=O)sc3ccccc32)n1-c1ccc(OC)cc1	Pf growth 96h inconclusive
Cc1cccc(CNC(=O)Cc2ccc(NC(=O)N3CCCCc4ccccc43)cc2)c1	none (no result: HCV inh, Pf growth 96h, SARS PLP yeast, Pf growth 48h)
CCn1c(CC(=O)Nc2cccc(OC)c2)nnc1SCC(=O)N1CCN(c2ccccc2)CC1	none (no result: HCMV inh)
O=C(CN1CCCCCCC1)Nc1cccc(Cl)c1Cl	HCMV inh -65
COc1ccc(CN(C)CC(O)COc2ccc(C(=O)c3ccccc3)cc2)c(OC)c1OC (stereo unspecified)	HCV inh inconclusive, Pf growth 96h inconclusive, Pf growth 48h inconclusive
Cc1ccc2nc(-c3ccncc3)cc(-c3ccccc3)c2c1	HCV inh 11.2µM, Pf growth 96h 9.28µM, Pf growth 48h 10.4µM
Cc1ccc(/C=C2\C(=O)NC(=S)N(c3cccc(F)c3)C2=O)o1	Sm TGR inh 0.71µM, Pf growth 96h inconclusive, SARS PLP yeast inconclusive
FC(F)(F)c1cccc(NC(=S)NNC(=S)Nc2ccc(Cl)cc2)c1	Pf growth 96h 12µM, Pf growth 48h inconclusive (no result: HCV inh, HCMV inh)
c1ccc2c(c1)Sc1ccccc1N2CC1CN2CCC1CC2 (stereo unspecified)	Pf growth 96h 13µM, HCMV inh -60, Pf growth 48h 12µM
CN(c1ccccc1)S(=O)(=O)c1ccc(Cl)c(C(=O)Nc2ccc(N3CCOCC3)cc2)c1	HCV inh 16µM, Pf growth 96h inconclusive, Pf growth 48h inconclusive
O=C(/C=C\c1ccccc1OC(=O)c1ccccc1F)c1cc2ccccc2o1	HCV inh inconclusive
CCc1ccc(N2CC(C(=O)Nc3cccc(S(=O)(=O)N4CCCC4)c3)CC2=O)cc1 (stereo unspecified)	HCV inh inconclusive, Pf growth 96h inconclusive, Pf growth 48h inconclusive
Cn1c(CNC(=O)c2ccco2)nnc1SCCOc1ccccc1	none
COCCn1cnc2cnc(Nc3cc(OC)c(OC)c(OC)c3)cc21	none (no result: Sm TGR inh, HCV inh, Pf growth 96h, SARS PLP yeast, Pf growth 48h)
CCOc1ccc(NC(=O)C(=O)NCC(c2cccnc2)N2CCc3ccccc32)cc1 (stereo unspecified)	HCMV inh -65.6 (no result: HCV inh, Pf growth 96h, SARS PLP yeast, Pf growth 48h)

Screening data: PubChem, National Center for Advancing Translational Sciences (NCATS)
